Compound activity deposited in PubChem BioAssay by The Scripps Research Institute Molecular Screening Center.
PAFAH1B3 inh = blocks human PAF acetylhydrolase 1B catalytic subunit 3 | 340,000 tested, 0.28% active | recombinant PAFAH1B3, FP-rhodamine probe, fluorescence polarization | AID 492972 | Q15102 | inhibition, % at 3.39 µM;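 active = inhibition above the screen-wide average of all tested compounds plus 3 SD, cut at about 25% in these data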;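 note: 0% = enzyme with DMSO only and 100% = wells lacking PAFAH1B3 protein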
Target sequence (Q15102 whole entry, looked up): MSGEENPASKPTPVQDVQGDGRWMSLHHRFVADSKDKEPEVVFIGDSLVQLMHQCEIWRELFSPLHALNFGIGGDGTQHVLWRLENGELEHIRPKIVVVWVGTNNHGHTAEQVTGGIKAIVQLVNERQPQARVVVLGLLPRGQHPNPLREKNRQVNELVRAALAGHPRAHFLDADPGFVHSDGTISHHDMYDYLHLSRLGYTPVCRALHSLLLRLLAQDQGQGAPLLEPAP
pPAFAH FP inh = pPAFAH (human) enzyme inhibition; recombinant pPAFAH, FP-rhodamine probe fluorescence polarization; inhibition, % at 3.39 µM; Q13093; 330,000 tested, 1.5% active;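 active = inhibition above the mean inhibition across the screen plus 3 SD, cut at about 25% in these data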;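 note: inhibitors block binding of the rhodamine activity-based probe so polarization drops; 0% = enzyme with DMSO and 100% = wells lacking pPAFAH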
PAFAH1B2 FP inh = PAFAH1B2 (human) inhibition. P68402. recombinant PAFAH1B2, FP-rhodamine activity probe, fluorescence polarization. inhibition, % at 3.39 µM. 340,000 tested, 1.2% active;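 active = inhibition above the mean of all tested compounds plus 3 SD, cut at about 24% in these data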;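 note: 0% = enzyme with DMSO and 100% = wells lacking PAFAH1B2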
PAFAH2 FP inh = PAFAH2 (human) inhibition. Q99487. recombinant PAFAH2, FP-rhodamine activity probe, fluorescence polarization. inhibition, % at 3.39 µM. 340,000 tested, 0.99% active. AID 492956;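 active = inhibition above the mean over all tested compounds plus 3 SD, cut at about 30% in these data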;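 note: inhibitors block probe labeling of enzyme so polarization drops; 0% = enzyme with DMSO and 100% = wells lacking PAFAH2 protein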
Fam108B counter = Fam108B inhibition, counter-screen for RBBP9 inhibitors; recombinant Fam108B, FP-Rh probe fluorescence polarization; inhibition, % at 9.51 µM; 300,000 tested, 0.33% active;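 active = inhibition above the screen mean inhibition plus 3 SD, computed separately per campaign, cut at about 18% in these data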;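 note: inhibitors lower polarization as less probe binds the enzyme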
PME-1 primary = blocks human protein phosphatase methylesterase 1; inhibition, % at 5.9 µM; AID 2130; recombinant PME-1, FP-Rh probe fluorescence polarization; 320,000 tested, 0.53% active; Q9Y570;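 active = inhibition above the campaign mean of all compounds plus 3 SD, cut at about 26% in these data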;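 note: competitive labeling of PME-1 active site by serine hydrolase directed probe; 0% = PME-1 with DMSO and 100% = wells lacking PME-1 enzyme; inhibitors block probe labeling so polarization falls and inhibition rises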
Target sequence (Q9Y570 whole entry, looked up): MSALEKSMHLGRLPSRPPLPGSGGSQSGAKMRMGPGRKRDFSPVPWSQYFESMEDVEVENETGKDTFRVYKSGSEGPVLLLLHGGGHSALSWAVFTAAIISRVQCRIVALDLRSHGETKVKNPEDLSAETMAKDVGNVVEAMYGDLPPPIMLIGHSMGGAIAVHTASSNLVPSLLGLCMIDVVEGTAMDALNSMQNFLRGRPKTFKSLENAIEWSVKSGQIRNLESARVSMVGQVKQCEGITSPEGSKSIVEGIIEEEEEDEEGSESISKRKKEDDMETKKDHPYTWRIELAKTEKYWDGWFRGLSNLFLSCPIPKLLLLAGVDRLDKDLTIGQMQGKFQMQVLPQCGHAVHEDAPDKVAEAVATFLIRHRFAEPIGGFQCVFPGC
pPAFAH FP conf = confirmation of human plasma PAF acetylhydrolase (pPAFAH) inhibitors; AID 463230; recombinant pPAFAH, FP-Rh probe fluorescence polarization; inhibition, % at 3.39 µM; shares compounds with pPAFAH FP inh; 2,300 tested, 72% active;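 active = mean inhibition of the triplicate above the hit cutoff set for the earlier primary screen, cut at about 25% in these data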;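 note: 0% = enzyme with DMSO and 100% = wells lacking pPAFAH enzyme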
Active calls of the source: *. In the library only some 2.9% were active in any assay of this set; here they are far more common.

For Cc1cccc(N=C2NC(=O)/C(=C/C=C/c3ccco3)S2)c1 the results were PAFAH1B3 inh 27.0*, pPAFAH FP inh 49.6*, PAFAH1B2 FP inh 9.6, PAFAH2 FP inh 32.1*, Fam108B counter 5.6, PME-1 primary 17.8 and pPAFAH FP conf 24.6*.
`CCOC(=O)/C(N=Nc1sc(C(=O)OCC)c(C)c1C(=O)OCC)=C(\C)O` gave pPAFAH FP inh 2.0, Fam108B counter 1.4 and PME-1 primary 2.3.
For COc1ccc(-n2nnnc2SCC(=O)N2CCCC2=O)cc1 the results were PAFAH1B3 inh 2.8, pPAFAH FP inh -1.0, PAFAH1B2 FP inh 4.8, PAFAH2 FP inh 0.2 and PME-1 primary -6.2.
Screening N#CCc1nn2c3c(cnc2c1C#N)C(=O)CCC3 returned PAFAH1B3 inh 11.5, pPAFAH FP inh 52.7*, PAFAH1B2 FP inh 3.0, PAFAH2 FP inh 0.6, Fam108B counter 5.8, PME-1 primary 4.2 and pPAFAH FP conf 3.5.
`COCCN=c1scc(-c2ccco2)n1/N=C/c1ccc(O)c(O)c1O` gave PAFAH1B3 inh 7.9, pPAFAH FP inh 63.8*, PAFAH1B2 FP inh -8.2, PAFAH2 FP inh 25.0, Fam108B counter -1.6, PME-1 primary 2.5 and pPAFAH FP conf 66.8*.
For O=C(NNC(=O)c1ccccc1Br)c1cnccn1 the results were PAFAH1B3 inh 3.2, pPAFAH FP inh 2.5, PAFAH1B2 FP inh -1.2 and PAFAH2 FP inh -3.2.
Screening COc1cc([N+](=O)[O-])cc(/C=N/NC(=O)c2cc(-c3ccccc3)nc3ccccc23)c1O returned PAFAH1B3 inh -0.9, pPAFAH FP inh 35.9*, PAFAH1B2 FP inh -7.8, PAFAH2 FP inh 3.5, Fam108B counter 1.8, PME-1 primary -7.4 and pPAFAH FP conf 35.2*.
For O=C(/C=C/c1ccco1)NC(=S)Nc1ccc(N2CCCC2)cc1 the results were PAFAH1B3 inh 0.8, pPAFAH FP inh 47.0*, PAFAH1B2 FP inh 2.0, PAFAH2 FP inh 0.8, Fam108B counter 1.4, PME-1 primary 15.8 and pPAFAH FP conf 13.7.
`Cc1cc(C(=O)Nc2ccon2)ccc1[N+](=O)[O-]` gave pPAFAH FP inh -1.5, Fam108B counter -0.4 and PME-1 primary -4.3.
Screening COc1cc(C(=O)Nc2ccc(C(F)(F)F)cc2)ccc1OCC(=O)N1CCOCC1 returned PAFAH1B3 inh 4.3, PAFAH1B2 FP inh 1.4 and PAFAH2 FP inh -1.6.
Cc1ccc(N2CCN(S(=O)(=O)c3nnc(NC(=O)c4ccco4)s3)CC2)cc1 was read as PAFAH1B3 inh -0.4, pPAFAH FP inh 1.4, PAFAH1B2 FP inh 13.3, PAFAH2 FP inh -1.6, Fam108B counter -4.1 and PME-1 primary -9.4.
Screening COc1ccc(N(C)S(=O)(=O)c2cccc(C(=O)OCC(=O)N3CC(C)CC(C)C3)c2)cc1 (stereo unspecified) returned PAFAH1B3 inh 4.1, pPAFAH FP inh 3.8, PAFAH1B2 FP inh 11.0 and PAFAH2 FP inh 2.8.
For COc1cc(/C=N/NC(=O)CSc2cc(C)c(Br)cc2C)ccc1O the results were PAFAH1B3 inh 9.2, pPAFAH FP inh 8.4, PAFAH1B2 FP inh 0.7, PAFAH2 FP inh 2.1, Fam108B counter 7.8 and PME-1 primary 21.0.
Screening CCc1cccc2c1NC(=O)C21OCCO1 returned PAFAH1B3 inh -0.8, pPAFAH FP inh 10.3, PAFAH1B2 FP inh 0.6, PAFAH2 FP inh -8.0, Fam108B counter 4.0 and PME-1 primary 3.6.
Screening N#Cc1c(SCC(=O)Nc2nc3ccccc3s2)sc2c(O)cc(=O)[nH]c12 returned PAFAH1B3 inh 27.6*, pPAFAH FP inh 40.7*, PAFAH1B2 FP inh 18.8, PAFAH2 FP inh 34.5*, PME-1 primary -8.3 and pPAFAH FP conf 30.6*.
`Cc1nc2ccc(F)cc2cc1C(=O)Nc1ccc(Cl)c(Cl)c1` gave PAFAH1B3 inh -6.3, pPAFAH FP inh 42.2*, PAFAH1B2 FP inh -0.3, PAFAH2 FP inh -10.1, Fam108B counter -7.6, PME-1 primary -6.8 and pPAFAH FP conf 1.6.
`O=C1COc2ccc(C(=O)COC(=O)/C=C/c3ccc(Br)o3)cc2N1` gave PAFAH1B3 inh -2.1, pPAFAH FP inh 38.5*, PAFAH1B2 FP inh -7.1, PAFAH2 FP inh 7.6, Fam108B counter 1.7, PME-1 primary -6.2 and pPAFAH FP conf 21.6.
Screening CCN(CC)c1ccc(NC(=O)c2ccccn2)cc1S(=O)(=O)Nc1ccccc1OC returned PAFAH1B3 inh 12.0, PAFAH1B2 FP inh -0.8 and PAFAH2 FP inh 11.6.
For CN(CC(=O)Nc1ccccc1Cl)C(=O)COC(=O)c1cccs1 the results were PAFAH1B3 inh 10.1, pPAFAH FP inh -1.7, PAFAH1B2 FP inh 2.4 and PAFAH2 FP inh 1.3.
For CSCCC(NC(=O)c1ccccc1)C(=O)N(C)CC(=O)Nc1ccc(N2CCOCC2)cc1 (stereo unspecified) the results were PAFAH1B3 inh 4.5, pPAFAH FP inh 35.9*, PAFAH1B2 FP inh 2.6, PAFAH2 FP inh 9.4, Fam108B counter 0.1, PME-1 primary 4.1 and pPAFAH FP conf 31.6*.
For O=C(Nc1ccccc1C(=O)O)c1cc(S(=O)(=O)N2CCCCCC2)ccc1Cl the results were PAFAH1B3 inh -6.7, pPAFAH FP inh 0.0, PAFAH1B2 FP inh 9.5, PAFAH2 FP inh -0.9, Fam108B counter 0.2 and PME-1 primary 6.5.
`O=C(Nc1ccc(F)cc1)N1CCN(C(=O)C2CCCO2)CC1` (stereo unspecified) gave PAFAH1B3 inh 0.5, pPAFAH FP inh 0.0, PAFAH1B2 FP inh 1.6, PAFAH2 FP inh 0.5, Fam108B counter -2.9 and PME-1 primary -5.0.
CC(/C=N/NC(=O)Cc1cc(=O)[nH][nH]1)=C\c1ccccc1 was read as PAFAH1B3 inh 0.9, pPAFAH FP inh 53.8*, PAFAH1B2 FP inh 8.9, PAFAH2 FP inh -3.9, Fam108B counter -0.2, PME-1 primary 2.6 and pPAFAH FP conf 2.5.
Screening CN(CC(=O)Nc1ccc(F)c(F)c1F)C(=O)c1cc(S(=O)(=O)N(C)C)ccc1N1CCCC1 returned PAFAH1B3 inh -1.5, PAFAH1B2 FP inh 0.7 and PAFAH2 FP inh 1.8.
`Cc1nc(N)sc1N=Nc1ccccc1C(F)(F)F` gave PAFAH1B3 inh 11.9, pPAFAH FP inh 41.8*, PAFAH1B2 FP inh 3.4, PAFAH2 FP inh -1.9, Fam108B counter 8.6, PME-1 primary 3.1 and pPAFAH FP conf 30.2*.
